Reference: PubChem BioAssay
Activity calls are given as the source filed them.

What was measured:
[1] = compounds binding Alexa647 anti-His antibody – biochemical, small-molecule microarray, 635 nm fluorescence, artefact control for SMM control protein annotation, primary screen (AID 1128); details: higher = more signal;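 also: score merges feature fluorescence with signal-to-noise for each printed compound spot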
[2] = system: Human papillomavirus type 1a E7 protein (residues 1-88); test: HPV1a E7 small-molecule binders, primary screen, biochemical, small-molecule microarray, residues 1-88, 635 nm (AID 1129); details: small-molecule microarray binding, fluorescence 635 nm; higher = more signal
[3] = biological target: Focal adhesion kinase 1 (Homo sapiens) (UniProt Q05397); test: PTK2 protein binding on printed compound slides – biochemical, small-molecule microarray, 635/667 nm fluorescence, BSA, DTT, primary screen (AID 1130); details: 635 nm fluorescence, higher = more signal;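 also: composite of spot emission at 667 nm and signal to noise over triplicate slides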
[4] = system: Fibrinogen (Alexa647-labelled); test: Alexa647-fibrinogen binding to printed small molecules – biochemical, small-molecule microarray, 635/667 nm fluorescence, artefact control for SMM control-protein annotation, profiling panel (AID 1131); details: fibrinogen-A647 binding fluorescence, higher = more signal;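 also: z-score merges 667 nm fluorescence with per-spot signal-to-noise over triplicate slides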
[5] = biological target: Follistatin (Homo sapiens) (UniProt P19883); test: FST protein binding to printed compounds – biochemical, small-molecule microarray, 635/667 nm fluorescence, primary screen (AID 1132); details: 635 nm fluorescence, higher = more signal
[6] = biological target: Fibroblast growth factor 2 (Homo sapiens) (UniProt P09038); test: basic fibroblast growth factor binding to printed compounds – biochemical, small-molecule microarray, 635/667 nm fluorescence, primary screen (AID 1133); details: FGF2, fluorescence 635/667, higher = more signal
[7] = JC-1 mitochondrial potential readout, lung cancer cells – cell-based, A549, JC-1 fluorescence, basal, 24 h, 100 nL, profiling panel (AID 1138); details: higher = more signal;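 also: A549 lung adenocarcinoma cells under basal conditions with no added stimulus; test concentration not given here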
Lefty1 = Lefty1 protein binding to printed compounds – biochemical, small-molecule microarray, 635/667 nm fluorescence, primary screen (AID 1139); details: fluorescence 635/667, higher = more signal
[8] = system: wheat germ agglutinin (Triticum aestivum), Alexa647-labelled; test: Alexa647-WGA lectin binding to printed small molecules – biochemical, small-molecule microarray, 635/667 nm fluorescence, artefact control for SMM control-protein annotation, profiling panel (AID 1140); details: WGA-A647 binding, 635 nm fluorescence, higher = more signal;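 also: score merges 667 nm feature emission with signal to noise over triplicate slides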
[9] = biological target: Luciferin 4-monooxygenase (Photinus pyralis) (UniProt P08659); test: inhibition of purified Photinus pyralis luciferase – biochemical, luminescence, purified enzyme, 2006 set, primary screen (AID 1141); details: purified firefly luciferase, SteadyGlo luminescence, 30 min; higher = more signal, called active from +8 up or from −8 down;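 also: cell-free assay with purified firefly luciferase at 100 ng per well in PBS; test concentration not given here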
Luciferin 4-monooxygenase (Photinus pyralis), sequence (P08659 whole entry, looked up): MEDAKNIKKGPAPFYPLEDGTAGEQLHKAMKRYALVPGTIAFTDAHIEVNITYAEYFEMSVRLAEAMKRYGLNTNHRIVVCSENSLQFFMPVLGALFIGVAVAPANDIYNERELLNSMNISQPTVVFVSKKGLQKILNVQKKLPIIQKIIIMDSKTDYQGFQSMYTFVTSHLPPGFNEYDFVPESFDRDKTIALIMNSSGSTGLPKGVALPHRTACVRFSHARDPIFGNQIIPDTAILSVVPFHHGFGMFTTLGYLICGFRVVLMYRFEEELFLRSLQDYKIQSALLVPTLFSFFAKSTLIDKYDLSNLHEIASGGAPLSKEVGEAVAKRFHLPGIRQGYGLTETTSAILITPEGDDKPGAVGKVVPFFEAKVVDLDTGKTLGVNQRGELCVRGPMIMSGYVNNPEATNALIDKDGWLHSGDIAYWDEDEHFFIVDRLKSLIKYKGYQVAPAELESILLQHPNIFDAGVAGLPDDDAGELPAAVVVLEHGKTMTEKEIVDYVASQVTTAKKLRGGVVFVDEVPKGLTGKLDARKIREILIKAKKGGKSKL

Fibroblast growth factor 2 (Homo sapiens), sequence (P09038 whole entry, looked up): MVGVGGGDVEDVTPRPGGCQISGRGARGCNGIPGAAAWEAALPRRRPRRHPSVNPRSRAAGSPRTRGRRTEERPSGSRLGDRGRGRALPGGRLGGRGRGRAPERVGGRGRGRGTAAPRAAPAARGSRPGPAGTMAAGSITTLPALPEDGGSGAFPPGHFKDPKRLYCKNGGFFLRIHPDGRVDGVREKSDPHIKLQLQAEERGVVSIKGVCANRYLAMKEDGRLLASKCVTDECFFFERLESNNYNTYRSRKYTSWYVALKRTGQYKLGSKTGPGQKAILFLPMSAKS
Follistatin (Homo sapiens), sequence (P19883 whole entry, looked up): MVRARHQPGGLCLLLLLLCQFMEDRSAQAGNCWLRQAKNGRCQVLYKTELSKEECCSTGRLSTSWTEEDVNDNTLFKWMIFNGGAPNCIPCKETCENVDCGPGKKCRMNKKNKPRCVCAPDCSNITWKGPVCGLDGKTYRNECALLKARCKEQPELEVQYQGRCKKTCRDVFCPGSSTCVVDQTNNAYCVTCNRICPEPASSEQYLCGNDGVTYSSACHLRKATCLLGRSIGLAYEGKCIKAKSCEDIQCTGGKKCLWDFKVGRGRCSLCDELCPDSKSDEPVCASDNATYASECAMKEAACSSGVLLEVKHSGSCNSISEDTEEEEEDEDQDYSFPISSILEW
Focal adhesion kinase 1 (Homo sapiens), sequence (Q05397 whole entry, looked up): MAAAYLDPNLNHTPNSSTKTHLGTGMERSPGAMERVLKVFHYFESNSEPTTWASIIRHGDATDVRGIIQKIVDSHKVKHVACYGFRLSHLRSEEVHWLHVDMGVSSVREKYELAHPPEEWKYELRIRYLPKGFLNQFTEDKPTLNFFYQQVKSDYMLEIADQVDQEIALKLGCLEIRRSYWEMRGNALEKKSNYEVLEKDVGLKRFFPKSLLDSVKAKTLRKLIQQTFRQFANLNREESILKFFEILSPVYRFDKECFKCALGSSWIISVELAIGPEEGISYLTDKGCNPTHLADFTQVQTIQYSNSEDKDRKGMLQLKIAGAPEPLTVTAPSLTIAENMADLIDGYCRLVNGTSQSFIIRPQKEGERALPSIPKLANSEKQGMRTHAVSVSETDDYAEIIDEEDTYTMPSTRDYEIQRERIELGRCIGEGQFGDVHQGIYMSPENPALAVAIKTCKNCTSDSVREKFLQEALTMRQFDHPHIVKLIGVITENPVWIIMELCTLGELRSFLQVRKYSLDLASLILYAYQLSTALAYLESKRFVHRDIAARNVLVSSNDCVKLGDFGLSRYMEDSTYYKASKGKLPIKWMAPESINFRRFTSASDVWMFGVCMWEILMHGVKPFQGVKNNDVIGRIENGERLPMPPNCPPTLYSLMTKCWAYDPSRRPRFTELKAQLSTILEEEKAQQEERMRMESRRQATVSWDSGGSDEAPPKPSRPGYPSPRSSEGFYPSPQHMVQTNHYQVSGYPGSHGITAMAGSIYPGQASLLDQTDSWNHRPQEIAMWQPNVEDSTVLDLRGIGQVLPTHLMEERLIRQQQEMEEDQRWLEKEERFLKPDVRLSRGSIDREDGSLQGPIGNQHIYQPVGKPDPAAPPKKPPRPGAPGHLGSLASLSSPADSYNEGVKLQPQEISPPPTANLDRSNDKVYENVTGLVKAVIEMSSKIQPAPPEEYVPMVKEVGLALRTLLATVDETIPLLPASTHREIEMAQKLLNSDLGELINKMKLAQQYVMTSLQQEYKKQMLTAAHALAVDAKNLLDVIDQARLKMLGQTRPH

`Cc1ccc(S[C@]2(C(=O)NCc3ccccc3)CC(=O)N(Cc3ccccc3Cl)[C@@H]2c2ccc(CO)cc2)cc1` gave a composite z-score [1] of 1.29, a composite z-score [2] of -0.561 and a composite z-score [3] of -0.0881. For the same compound, the composite z-score [4] was -0.919, the composite z-score [5] was -0.181 and the composite z-score [6] was -0.756. The z-score [7] was -0.387, the composite z-score (Lefty1) was -0.423 and the composite z-score [8] was -0.3. For the same compound, the z-score [9] was 0.718 (inactive).

Work on `COCCOC(=O)N1C(=O)[C@@]2(c3cc(C#CCNC(N)=O)ccc31)[C@H](c1ccc(O)cc1)N1[C@H](c3ccccc3)[C@H](c3ccccc3)OC(=O)[C@H]1[C@@H]2C(=O)N1CCc2cc(OC)c(OC)cc2C1` yielded a composite z-score [1] of 1.24, a composite z-score [2] of 1.11 and a composite z-score [3] of 1.33. It also gave a composite z-score [4] of 0.336, a composite z-score [5] of 1.36 and a composite z-score [6] of 0.636. The z-score [7] was -0.683, the composite z-score (Lefty1) was 0.8 and the composite z-score [8] was 0.815. The z-score [9] was -1.45 (inactive).

For `COC(=O)C(CC#Cc1ccc2c(c1)[C@]1(C(=O)N2)[C@H](C(=O)N2CCCCCCC2)[C@H]2C(=O)O[C@H](c3ccccc3)[C@H](c3ccccc3)N2[C@@H]1c1ccc(OCCO)cc1)C(=O)OC`, the composite z-score [1] was 3.39, the composite z-score [2] was 1.32 and the composite z-score [3] was 4.91. It also gave a composite z-score [4] of 0.943, a composite z-score [5] of 1.49 and a composite z-score [6] of 1.6. For the same compound, the z-score [7] was -0.949, the composite z-score (Lefty1) was 1.79 and the composite z-score [8] was 1.77. The z-score [9] was 0.035 (inactive).

For `O=C1NC(=O)C2C1C=CC(C(O)C1CCCCC1)N2Nc1ccccn1` (stereo not given), the composite z-score [1] was 0.279, the composite z-score [2] was 0.688 and the composite z-score [3] was 0.113. It also gave a composite z-score [4] of 0.177, a composite z-score [5] of 0.597 and a composite z-score [6] of 0.205. For the same compound, the z-score [7] was 0.517, the composite z-score (Lefty1) was 0.119 and the composite z-score [8] was 0.149. For the same compound, the z-score [9] was -0.224 (inactive).

Work on `COc1cccc(C)c1NC(=O)O[C@H]1[C@H](OC(=O)Nc2ccc3c(c2)OCO3)[C@H](OC(=O)Nc2ccc3c(c2)OCO3)[C@@H](OC)O[C@@H]1CO` yielded a composite z-score [1] of 1.61, a composite z-score [2] of 1.27 and a composite z-score [3] of 0.197. It also gave a composite z-score [4] of 0.993, a composite z-score [5] of 1.3 and a composite z-score [6] of 0.662. The z-score [7] was 0.123, the composite z-score (Lefty1) was 0.802 and the composite z-score [8] was 0.7. For the same compound, the z-score [9] was -6.86 (inactive).

Compound `C=CCOC(=O)[C@H]1[C@@H]2C(=O)O[C@@H](c3ccccc3)[C@@H](c3ccccc3)N2[C@@H](c2ccc(OCCOC(=O)[C@H]3C[C@H]4C(=O)NCC(=O)N4[C@H]3c3cccc(OCCO)c3)cc2)[C@]12C(=O)Nc1ccc(I)cc12` has a composite z-score [1] of 0.844, a composite z-score [2] of 1.06 and a composite z-score [3] of 0.835. For the same compound, the composite z-score [4] was 0.494, the composite z-score [5] was 1.41 and the composite z-score [6] was 1.37. It also gave a z-score [7] of -0.715, a composite z-score (Lefty1) of 1.5 and a composite z-score [8] of 0.288. For the same compound, the z-score [9] was -0.919 (inactive).

With `O=C1N(Cc2ccccc2)Cc2ccccc2C[C@@]12COC(c1ccc(OCCCO)cc1)=N2` the composite z-score [1] was 2.26, the composite z-score [2] was 1.16 and the composite z-score [3] was 0.622. It also gave a composite z-score [4] of -0.143, a composite z-score [5] of 1.39 and a composite z-score [6] of 0.22. It also gave a z-score [7] of -0.503, a composite z-score (Lefty1) of -0.197 and a composite z-score [8] of 0.196. For the same compound, the z-score [9] was -1.26 (inactive).

In the case of `COc1ccc(C(O)C2C=CC3C(=O)N(C)C(=O)C3N2Nc2ccccc2)cc1` (stereo not given), the composite z-score [1] is reported as 0.908, the composite z-score [2] is reported as 1.24 and the composite z-score [3] is reported as 0.368. For the same compound, the composite z-score [4] was 0.925, the composite z-score [5] was 0.578 and the composite z-score [6] was 0.0159. The z-score [7] was 0.436, the composite z-score (Lefty1) was -0.341 and the composite z-score [8] was 1.08. For the same compound, the z-score [9] was -1.17 (inactive).

For `COc1c(C)cc(-c2nc(-c3ccccc3)c3c(c2C)CO[Si]3(C(C)C)C(C)C)cc1C`, the composite z-score [1] was -0.0017, the composite z-score [2] was 0.223 and the composite z-score [3] was 0.0945. It also gave a composite z-score [4] of 0.42, a composite z-score [5] of 0.62 and a composite z-score [6] of 0.376. For the same compound, the z-score [7] was 0.87, the composite z-score (Lefty1) was 0.53 and the composite z-score [8] was -0.0784. The z-score [9] was 0.722 (inactive).

In the case of `C=CCOC(=O)[C@@H]1[C@H]2C(=O)O[C@H](c3ccccc3)[C@H](c3ccccc3)N2[C@H](c2ccc(OCCOC(=O)[C@H]3C[C@H]4C(=O)N[C@@H](CCCCN(C)C)C(=O)N4[C@H]3c3cccc(OCCO)c3)cc2)[C@@]12C(=O)Nc1ccccc12`, the composite z-score [1] is reported as 2.06, the composite z-score [2] is reported as -0.246 and the composite z-score [3] is reported as 0.0815. It also gave a composite z-score [4] of 0.498, a composite z-score [5] of 0.519 and a composite z-score [6] of 0.382. For the same compound, the z-score [7] was -0.407, the composite z-score (Lefty1) was -0.0986 and the composite z-score [8] was 0.517. For the same compound, the z-score [9] was 0.892 (inactive).

In the case of `O=C(O)C1=CC[C@H]2C(=O)N(c3ccccc3)C(=O)[C@@H]12`, the composite z-score [1] is reported as 0.39, the composite z-score [2] is reported as 1.2 and the composite z-score [3] is reported as 0.424. The composite z-score [4] was 0.272, the composite z-score [5] was 0.845 and the composite z-score [6] was -0.12. It also gave a z-score [7] of -1.27, a composite z-score (Lefty1) of 0.0347 and a composite z-score [8] of 0.701. The z-score [9] was 1.57 (inactive).

Work on `COCCCNC(=O)[C@@]1(Cc2ccccc2I)c2ccccc2C(=O)N(C2CCCCC2)[C@H]1c1ccc(CO)cc1` yielded a composite z-score [1] of 0.912, a composite z-score [2] of 1.02 and a composite z-score [3] of 0.312. It also gave a composite z-score [4] of 0.544, a composite z-score [5] of 0.926 and a composite z-score [6] of 1.29. The z-score [7] was 0.438, the composite z-score (Lefty1) was 0.812 and the composite z-score [8] was 0.772. The z-score [9] was 0.948 (inactive).

With `COC(=O)[C@]1(Cc2ccccc2N=[N+]=[N-])N=C(c2ccc(OCCCO)cc2)O[C@@H]1c1ccccc1CN=[N+]=[N-]` the composite z-score [1] was 0.335, the composite z-score [2] was 1.12 and the composite z-score [3] was 2.02. For the same compound, the composite z-score [4] was 0.206, the composite z-score [5] was 1.07 and the composite z-score [6] was 1.38. The z-score [7] was -0.199, the composite z-score (Lefty1) was 0.182 and the composite z-score [8] was 0.0031. The z-score [9] was -0.232 (inactive).

For `CN(C)C(=O)[C@]1(CCS(=O)(=O)c2ccccc2)N=C(c2ccc(OCCCO)cc2)O[C@@H]1c1ccccc1CN=[N+]=[N-]`, the composite z-score [1] was 2.64, the composite z-score [2] was 1.26 and the composite z-score [3] was 1.08. It also gave a composite z-score [4] of 0.994, a composite z-score [5] of 0.983 and a composite z-score [6] of 1.45. It also gave a z-score [7] of -0.381, a composite z-score (Lefty1) of -0.421 and a composite z-score [8] of 0.774. For the same compound, the z-score [9] was -0.345 (inactive).

For `CCCCC(=C=CC[C@H](O)c1ccccc1OCCO)CCO`, the composite z-score [1] was 2.08, the composite z-score [2] was 0.118 and the composite z-score [3] was 0.0679. For the same compound, the composite z-score [4] was -0.472, the composite z-score [5] was 0.689 and the composite z-score [6] was 0.749. It also gave a z-score [7] of -0.378, a composite z-score (Lefty1) of 0.342 and a composite z-score [8] of -0.298. The z-score [9] was 0.207 (inactive).

`COC(=O)[C@@]1(Cc2ccc(F)cc2)[C@H]2c3cc(C(=O)N(C)C)n(CCF)c3C[C@H]2CN1C(=O)c1ccccc1` gave a composite z-score [1] of 1.67, a composite z-score [2] of 0.911 and a composite z-score [3] of 0.0655. It also gave a composite z-score [4] of 0.911, a composite z-score [5] of -0.0051 and a composite z-score [6] of -0.162. It also gave a z-score [7] of 0.656, a composite z-score (Lefty1) of -0.45 and a composite z-score [8] of 0.338. For the same compound, the z-score [9] was -1.09 (inactive).
